LGR2 inh – inhibitors of bursicon-induced LGR2 CRE-luciferase signal, primary screen, cell-based, HEK293, CRE-luciferase reporter, bursicon stimulation | AID 720647, 2013 | bursicon-stimulated, 4 h | hit rate 0.35% among 380,000 | Drosophila bursicon receptor LGR2 (rickets) | inhibition, % at 9.99 µM;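 active = drop in luminescence signal, shown as inhibition above about 50% in the replicate tests, limit read from the data, passing the limit was not always enough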;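 note: agonist challenge used bursicon conditioned medium at about half maximal strength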
CF NFkB block – inhibitors of PAF-induced NF-kB signaling, primary screen, cell-based, GFP fluorescence, uHTS. KKLEB NF-kB-GFP reporter, GFP fluorescence overnight. inhibition, % at 5 µM. hit rate 0.86% among 360,000;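 active = at least 50% inhibition at 5 µM, scaled per plate between neutral and stimulator controls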;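 note: PAF is a Pseudomonas aeruginosa culture filtrate used as stimulus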
TROY NFkB inh – inhibitors of TROY-driven NF-kB signaling, primary screen, Q293 LMP1-TROYcd cells, NF-kB luciferase, uHTS | Q293 LMP1-TROYcd NF-kB luciferase reporter, 4 h | inhibition, % at 10 µM | hit rate 0.98% among 360,000 | AID 1347056, 2019;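 active = compounds whose plate-normalised and pattern-corrected inhibition of the luciferase reporter signal at the single screening dose is 50% or more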
KKLEB cytotox – cytotoxicity in KKLEB CF airway cells, primary screen, cytotoxicity control for CF NF-kB inhibitor project, cell-based, uHTS, fluorescence assay plates; KKLEB CF airway cells viability, ATPlite luminescence, overnight; hits give low values; cells stimulated with P. aeruginosa culture filtrate; activity change (cytotoxicity), % at 5 µM; hit rate 0.36% among 360,000; AID 602141, 2011;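 active = corrected activity change at or below -50% at 5 µM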
TWEAK Fn14 block – inhibitors of TWEAK-Fn14 signaling, primary screen, luciferase reporter cells, uHTS | inhibition, % at 10 µM | hit rate 2% among 360,000 | TWEAK-stimulated Fn14 reporter cells, luciferase luminescence, 8 h | AID 1159606, 2016; in the data active = inhibition above about 50%
EWS-Fli inh – EWS/Fli-driven NR0B1 reporter inhibitors, primary screen, A673 cells, NR0B1 luciferase, luminescence, MLPCN library | viability-normalised | inhibition, % at 12.6 µM | hit rate 0.67% among 350,000;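 active = mean inhibition of at least 50% after viability correction, with every replicate also passing that limit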;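 note: firefly luciferase signal divided by Alamar Blue viability fluorescence both relative to DMSO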
CF NFkB inh conf – inhibitors of PAF-induced NF-kB signaling, retest, confirmation, cell-based, GFP fluorescence, single concentration | AID 602472, 2012 | inhibition, % at 5 µM | hit rate 64% among 1,300 | KKLEB CF airway cells, overnight | shares compounds with CF NFkB block; in the data active = inhibition above about 40%;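 note: stimulus PAF is a Pseudomonas aeruginosa filtrate and not platelet activating factor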
DNA binder FP – DNA binders by acridine orange displacement, dose response, counter-screen for EWS/Fli inhibitor project, biochemical, fluorescence polarization, cherry-pick; salmon sperm DNA acridine orange fluorescence polarization; hit rate 2% among 640; shares compounds with EWS-Fli inh; AID 720586, 2013; AC35, µM (series often up to 68 µM);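 active = fitted curve reaches a 35% signal fall AC35 below twice the sample's top valid tested dose, actives reach about 48 µM in these data; inactive = the rest, including activity in the rising direction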;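 note: lower polarization ratio signals compound binding to DNA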
Each line names hits and unclear results; the compound was inactive in the other large screens (follow-up assays come after a bar, where shown). Rows were chosen to be rich in hits. Some 2.6% of all compounds tested hit in one or more screens of this group.

c1ccc(CCN2CCC3CCNC3C2)cc1 (stereo not drawn)	none (no result: CF NFkB block, TROY NFkB inh, KKLEB cytotox, TWEAK Fn14 block)
CCOC(=O)C1=C(C(=O)OCC)C2(c3ccccc3)c3ccccc3C1(C)N2C (stereo not drawn)	none (no result: CF NFkB block, TROY NFkB inh, KKLEB cytotox, TWEAK Fn14 block)
COc1cc(C2c3cc4c(cc3CC3COC(=O)C32)OCO4)cc(OC)c1O (stereo not drawn)	CF NFkB block 54.5 | CF NFkB inh conf 70.7
COC(=O)[C@H]1[C@H](CO)[C@H]2Cn3c(ccc(C4=CCCCC4)c3=O)[C@@H]1N2CC1CCCC1	none (no result: CF NFkB block, TROY NFkB inh, KKLEB cytotox, TWEAK Fn14 block)
C[C@H]1C[C@@H](C)C(=O)[C@@H]([C@H](O)CC2CC(=O)NC(=O)C2)C1	LGR2 inh 94.8, CF NFkB block 82.5, TROY NFkB inh 66.3, TWEAK Fn14 block 86.0 | CF NFkB inh conf 104.2
CC(=O)O[C@@H]1CC[C@]2(C)C3CC[C@@]4(C)C(C[C@@H](O)[C@@H]4O)C3[C@@H](OC(C)=O)C[C@H]2C1 (stereo partly drawn)	none
CC(=O)OC1CC(OC2C(O)CC(OC3C(O)CC(OC4CCC5(C)C(CCC6C5CCC5(C)C(C7=CC(=O)OC7)C(O)CC65O)C4)OC3C)OC2C)OC(C)C1OC1OC(CO)C(O)C(O)C1O (stereo not drawn)	LGR2 inh 87.0, CF NFkB block 90.7, KKLEB cytotox -53.2, TWEAK Fn14 block 82.8, EWS-Fli inh 63.5 | DNA binder FP inactive
C[C@]12CCC3C(CCC4=CC(O)CC[C@@]43/C=N/O)C1(O)CCC2C1=CC(=O)OC1 (stereo partly drawn)	LGR2 inh 81.9, CF NFkB block 80.7, KKLEB cytotox -62.5, TWEAK Fn14 block 83.9, EWS-Fli inh 68.9 | DNA binder FP inactive
COC(=O)[C@@H]1[C@@H](CO)[C@@H]2Cn3c(ccc(-c4cccc(F)c4)c3=O)[C@H]1N2Cc1cccnc1	none (no result: CF NFkB block, TROY NFkB inh, KKLEB cytotox, TWEAK Fn14 block)
N#CC1c2ccccc2-n2nncc2CN1Cc1cc(Cl)cc(Cl)c1 (stereo not drawn)	LGR2 inh 102.0, CF NFkB block 90.4, TROY NFkB inh 90.6, TWEAK Fn14 block 107.1, EWS-Fli inh 62.5 | CF NFkB inh conf 115.9
N#Cc1ccc(-c2ccc([C@H]3[C@@H](CO)N4CCCCN(C(=O)Cc5ccccc5)C[C@@H]34)cc2)cc1	none (no result: CF NFkB block, TROY NFkB inh, KKLEB cytotox, TWEAK Fn14 block)
CN1Cc2cnnn2-c2ccccc2C1C#N (stereo not drawn)	none
C[C@]12CC[C@H]3[C@@H](CC[C@]4(O)C[C@@H](O)CC[C@]34C=O)[C@@]1(O)CC[C@@H]2C1=CC(=O)OC1	LGR2 inh 84.4, CF NFkB block 62.4, TWEAK Fn14 block 75.2, EWS-Fli inh 79.0 | DNA binder FP inactive
CCCC#Cc1ccc([C@H]2[C@H](CO)N3CCCCN(C(=O)Cc4ccccn4)C[C@@H]23)cc1	none (no result: CF NFkB block, TROY NFkB inh, KKLEB cytotox, TWEAK Fn14 block)
O=C(Cc1ccccn1)N1CCCCN2[C@H](C1)[C@@H](c1ccc(-c3ccccc3)cc1)[C@@H]2CO	none (no result: CF NFkB block, TROY NFkB inh, KKLEB cytotox, TWEAK Fn14 block)
CC(=O)OC1CC2(O)C3CCC4CC(O)CCC4(C)C3CCC2(C)C1C1=CC(=O)OC1 (stereo not drawn)	LGR2 inh 90.3, CF NFkB block 89.6, TWEAK Fn14 block 85.1, EWS-Fli inh 63.0 | DNA binder FP inactive
CC12CCC3C(CCC4(O)CC(O)CCC34C=NO)C1(O)CCC2C1=COC(=O)C1 (stereo not drawn)	CF NFkB block 84.8, TWEAK Fn14 block 75.6, EWS-Fli inh 73.9 (no result: LGR2 inh) | DNA binder FP inactive
COC(=O)[C@H]1[C@H](CO)[C@H]2Cn3c(ccc(-c4ccccc4F)c3=O)[C@@H]1N2Cc1cccnc1	none (no result: CF NFkB block, TROY NFkB inh, KKLEB cytotox, TWEAK Fn14 block)

Assay outcomes (PubChem)
